The values below come from PubChem BioAssay AID720534 (National Center for Advancing Translational Sciences (NCATS), 2013).

The structures appear in SMILES notation. About 990 (62%) of roughly 1,600 compounds were called active. Inconclusive results (about 30%) are left out. Calls follow the shape of the dose curve; as a rule, active = well fitted inhibition curve with a large enough effect; inconclusive = small, poorly fitted or top-dose-only effect; inactive = no such curve, though single readings can be large or run the other way. So high a share suggests a set chosen from earlier hits. Not all results are given here.
Potency is read from the fitted curve at half-maximal effect.

The nature of this test: qHTS for Inhibitors of TGF-b: Confirmation of Cherry Picks. Also: nearly all actives have a fitted effect of over 65% in size. The following applies: HepG2 CAGA-GFP TGF-b reporter, GFP fluorescence, 18 h, cells stimulated with TGF-beta, 500 pg/mL; series mostly up to 46.1 µM. The text has this: TGF-b is a main component in the TGF-b signaling pathway which plays diverse roles in cellular and development pathways. TGF-b is mediated through transcription factors called "Smads". Although the Smad-dependent pathway is the primary canonical TGF-b signaling mode, TGF-b1 can also activate alternative signaling pathways, including those involving MAPK (ERK, JNK and p38). This interaction may mediate or enhance Smad-dependent responses, or can exert Smad-independent effects. The complexity of this signaling cascade allows the TGF-b superfamily to perform unique, overlapping or redundant functions. We believe that targeting the TGF-beta pathway at the Smad-transcription factor level may eliminate the consequences of disrupting the entire pathway and offer specificity without affecting other signaling pathways. Smad3 is the primary transducer of TGF-b's signals and Smad3 regulates many functions attributed to TGF-b signaling. We hypothesize that Smad3 inhibitors will selectively eliminate Smad3-specific TGF-beta signals without undesired off-target effects. We aim to identify Smad3-small molecule antagonists using a quantitative high throughput screening (qHTS) approach. In this assay, hits identified from the primary screen were re-tested. MH087449NIH Chemical Genomics Center [NCGC] NIH Molecular Libraries Probe Centers Network [MLPCN] MLPCN Grant: MH087449 Assay Submitter (PI): Sushil Rane, National Institute of Diabetes and Kidney Diseases
Suspensions of trypsinized HEPG2 CAGA-GFP cells were dispensed into white, tissue culture-treated, solid 1536-well plates at 5uL/well (1000 cells/well final concentration) in DMEM medium supplemented with 1% FBS. Plates were incubated at 37 degrees C for 2 hours, after which 23 nL of compounds or DMSO were delivered to each well using a pin tool. One uL of recombinant TGF-beta in DMEM (1% FBS) was then dispensed (500 pg/mL final concentration), and plates were incubated at 37 degrees C for 18 hours. The plates were measured on an Acumen eX3 Explorer plate reader for GFP fluorescence (ex488/em500-530). GFP values were calculated by determining the mean GFP fluorescence of individual cells, and compiling these values for each well to determine a total well GFP signal. The %Activity was determined from the corrected fluorescence values. A titration of the known TGF-B inhibitor SB431542 was included to monitor plate performance, while unstimulated HEPG2 (-TGF-B) control wells were used to normalize %Activity of identified inhibitors; unstimulated wells corresponded to 100%Activity (full inhibition), while stimulated cell controls (+DMSO) were used to normalize 0%Activity (no inhibition). Concentration-response curves were fitted to the signals arising from the resulting fluorescence. The concentration-effect curves were then classified based on curve quality (r2), response magnitude and degree of measured activity, and compounds were subsequently categorized based on their curve class.
(Quantitative high-throughput screening tests each substance at several concentrations.)
Take `COc1cccc2sc(N(CCCN(C)C)C(=O)CCS(=O)(=O)c3ccccc3)nc12`: the Potency was 3.26 µM (active).

Turning to `COC(=O)N/N=C/c1cn(CCCOc2ccc(C)cc2)c2ccccc12`, the Potency was 14.6 µM (active). With `COc1ccc2nc(N3CCN(C(=O)c4ccc([N+](=O)[O-])o4)CC3)sc2c1` the figure was 20.6 µM (active); with `COc1ccc(C)cc1S(=O)(=O)N1CCN(S(=O)(=O)c2cc(C(=O)O)ccc2C)CC1`, “inactive”. Regarding `O=C(NC1=CC(=O)c2ccccc2C1=O)c1ccccc1`, the Potency is 5.17 µM (active). As for `Cc1cccc(CS(=O)(=O)c2ncc(Cl)c(C(=O)Nc3ccc(F)cc3)n2)c1`, the Potency was 5.17 µM (active). With `CN(c1ccccc1)S(=O)(=O)c1ccc(C(=O)N2CCN(c3ccccc3Cl)CC2)cc1` the figure was 5.8 µM (active). With `Cc1oc2c(F)c(F)c(F)c(F)c2c1S(=O)(=O)Nc1cccc(C(F)(F)F)c1` the figure was 20.6 µM (active); with `O=C(Nc1nnc(S(=O)(=O)N2CCCCCC2)s1)c1cccc(Br)c1`, 23.1 µM (active).

Take `COc1cc(NC(=O)c2ccccc2NS(=O)(=O)c2ccc(Cl)s2)cc(OC)c1`: the Potency is 5.8 µM (active). With `CCOC(=O)C1=C(N)N(c2ccc(C)cc2)C2=C(C(=O)CCC2)C1c1cccs1` (stereo not given) the figure was 23.1 µM (active); with `O=C(Nc1ccc(Cl)cc1)Nc1nnc(/C=C/c2ccccc2)s1`, “inactive”; with `O=C(Nc1ccc(Br)cn1)c1ccc([N+](=O)[O-])o1`, 18.4 µM (active). Consider `COc1ccc(CNC(=O)C[C@H]2C[C@H](C(=O)N3CCOCC3)[C@@]3(CCC4CCCC4)c4[nH]c5ccc(Cl)cc5c4CCN3C2=O)cc1OC`, for which the Potency is 4.61 µM (active).

As to `O=C(/C(=C/c1cccc(Cl)c1)c1nc2ccccc2[nH]1)c1ccccc1`, the Potency is 2.91 µM (active).

With `CCN(CC)C(=O)C1=C(C)N(Cc2ccc(C(C)(C)C)cc2)C(=O)C(CC(=O)NCc2cccc3ccccc23)C1` (stereo not given), the Potency is 14.6 µM (active). With `Cc1ccc(CN2CC(N3CCC(Cc4ccccc4)CC3)CS2(=O)=O)cc1` (stereo not given) the figure was 20.6 µM (active); with `CC(=O)c1cccc(-c2cnc3c(NC=O)cc(-c4ccc(N(C)C)cc4)cn23)c1`, 7.31 µM (active). As for `CN(C)c1nc(N)nc(CSc2nnnn2-c2cccc3ccccc23)n1`, the Potency was 7.31 µM (active). Consider `Cc1ccc(S(=O)(=O)Nc2nc3ccccc3nc2N2CCc3ccccc3C2)cc1`, for which the Potency was 18.4 µM (active). With `Cn1c(=O)n(C)c2cc(S(=O)(=O)N3CCCc4ccccc43)ccc21` the entry was “inactive”. With `OCCCNc1nccc(-c2cc(Nc3cccc(Cl)c3)ncn2)n1` the figure was 0.411 µM (active); with `COc1ccc(-c2onc(C)c2-c2ccc3c(c2)OCCO3)c(O)c1`, 16.4 µM (active); with `COc1cc(/C=C2\Oc3ccc(C#Cc4ccc(O)cc4)cc3C2=O)cc(OC)c1`, 6.51 µM (active). With `OCC1OC(n2cnc3c(N4CCCC4)ncnc32)C(O)C1O` (stereo not given) the figure was 2.59 µM (active). `CCCOc1ccccc1C1CC(=O)Nc2cc3c(cc21)OCO3` (stereo not given): the Potency is 8.2 µM (active).

Take `Cc1nn(-c2ccccc2)c(C)c1/C=N/NC(=O)CSc1nc2ccccc2c(=O)n1-c1ccccc1`: the Potency is 2.31 µM (active). `Oc1c(CN2CCN(c3ccc(F)cc3)CC2)cc(Cl)c2cccnc12`: the Potency was 6.51 µM (active).

As to `CN(C)CCNC(=O)c1ccc(Cl)c2cc3ccccc3nc12`, the Potency was 3.26 µM (active). With `Cc1cccc(-c2nc(Nc3ccc(O)cc3)c3ccccc3n2)c1` the figure was 18.4 µM (active). With `Cc1cccc(NS(=O)(=O)c2ccc(-c3cnc(C4CC4)o3)cc2)c1` the figure was 16.4 µM (active); with `Cc1ccnc(NC(=O)C2CCN(S(=O)(=O)c3c(C)c(C)cc(C)c3C)CC2)c1`, 7.31 µM (active). With `S=C(NCC1COc2ccccc2O1)Nc1ccc(Br)cc1` (stereo not given) the figure was 18.4 µM (active); with `COc1ccc(CC(=O)Nc2ccccc2NC(=O)c2ccco2)cc1OC`, “inactive”.

As to `COc1cc(NC(=O)COC(=O)c2ccc([N+](=O)[O-])s2)cc(OC)c1OC`, the Potency was 23.1 µM (active). With `Clc1cccc(Cc2c(-c3cccc(Cl)c3)nc3ccc(Cl)cn23)c1` the figure was 18.4 µM (active); with `COc1ccc(C(=O)c2c3ccc([N+](=O)[O-])cc3[n+]([O-])n2CCCN)cc1`, 18.4 µM (active); with `COc1cc(NC(=O)c2[nH]cnc2C(N)=O)cc(C(=O)Nc2cccc(C(F)(F)F)c2)c1`, 16.4 µM (active). With `Clc1ccc2c(c1)C1=C(C(c3ccncc3)O2)C(c2ccc(Br)cc2)n2ncnc2N1` (stereo not given), the Potency is 2.31 µM (active). With `CCOc1ccc(CCN2C(=S)N([C@@H](CC(C)C)CN3CCC[C@@H]3CN3C(=S)NC[C@@H]3Cc3ccc(O)cc3)C[C@@H]2CC(C)C)cc1` the figure was 18.4 µM (active); with `COc1cc(CC(=O)Nc2nc(-c3ccc(F)c(F)c3)cs2)cc(OC)c1OC`, 11.6 µM (active); with `CC(=NNC(=S)N1CCCCCC1)c1ccccn1`, 0.651 µM (active). With `COC(=O)COc1cccc2c(=O)n(CC(=O)NCc3ccccc3)ccc12` the entry was “inactive”. Regarding `c1ccc(-c2cn3c(n2)CCc2ccc4cccnc4c2-3)cc1`, the Potency entry was “inactive”. With `CC(=O)c1ccc(-c2cnc3c(NC=O)cc(-c4cccc(NS(C)(=O)=O)c4)cn23)cc1` the figure was 0.731 µM (active); with `Cc1cccc(NC(=O)c2nc(S(=O)(=O)Cc3ccccc3)ncc2Cl)c1`, 4.11 µM (active); with `CCCOc1ccc(F)cc1-c1cc(C(=O)Nc2ccc(F)c(Cl)c2)[nH]n1`, 20.6 µM (active). With `O=[N+]([O-])c1ccccc1S(=O)(=O)Nc1cccc2cccnc12` the figure was 13 µM (active); with `CN(C)c1nc(=Nc2cccc(Cl)c2)ss1`, 5.17 µM (active); with `Cc1nc(/N=C(\N)NC(=O)NC2CCCCC2)nc2ccccc12`, 11.6 µM (active). For `c1ccc2cc3c(NCCN4CCOCC4)ccnc3cc2c1`, the Potency is 18.4 µM (active). With `O=C(Nc1ccc(C2CC2(Cl)Cl)cc1)c1cccc([N+](=O)[O-])c1` (stereo not given) the entry was “inactive”. Consider `Cc1cccc2sc(N(CCCN(C)C)C(=O)CCS(=O)(=O)c3ccccc3)nc12`, for which the Potency is 5.17 µM (active). On to `Clc1ccc(Nc2nc(-c3cccs3)cs2)nc1`, for which the Potency is 13 µM (active). With `CCC(C)N1C(=O)S/C(=C/c2ccc(Sc3nc4ccccc4[nH]3)o2)C1=O` (stereo not given) the figure was 5.17 µM (active).
